From the supplement of paper PMC10849652
Of roughly 7,900 targets only a part is listed; those with a hit were picked by preference. About 0.6% of all pairs of compound and target were hits. Values without a mark were called inactive.

Tests used:
Test in all cases: log2 fold change, soluble protein after heating vs DMSO (PISA); higher = thermal stabilisation; K562 cells, 10 uM, 30 min; active = over 0.2 and 3.5 SD of the protein, either way, in both replicates (recomputed)
[1] = compound: CC[C@@H]1C(=O)N(C)c2cnc(Nc3ccc(C(=O)NC4CCN(C)CC4)cc3OC)nc2N1C1CCCC1
Outline: (§1)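 Quantification of soluble protein used TMTpro 16plex LC-MS/MS, with channel sums equalised. Samples were the supernatant after 21,000xg for 90 min of pooled aliquots from K562 cells (2×10^6 cells/mL) treated with 10 μM compound for 30 min, heated for 3 min over 48°C-58°C, and extracted in PBS with 0.5% NP-40 at 4°C. Values, from duplicates, describe thermal stability against control samples on a log2 fold-change scale.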

volasertib = compound: CC[C@@H]1C(=O)N(C)c2cnc(Nc3ccc(C(=O)N[C@H]4CC[C@H](N5CCN(CC6CC6)CC5)CC4)cc3OC)nc2N1C(C)C [volasertib]
Outline: as §1

[2] = compound: CC[C@H](C)N1C=C(C2=C(C=C(C=C21)C3=CN=C(C=C3)N4CCNCC4)C(=O)NCC5=C(C=C(NC5=O)C)C)C
Outline: as §1

epoxomicin = compound: CC[C@H](C)[C@@H](C(=O)N[C@@H]([C@@H](C)O)C(=O)N[C@@H](CC(C)C)C(=O)[C@]1(CO1)C)NC(=O)[C@H]([C@@H](C)CC)N(C)C(=O)C [epoxomicin]
Outline: as §1

[3] = compound: CCn1c(C(=O)N(C2CC2)C2CC2)cc2c3c(ncn3C)c(Nc3cc(C)n(C)n3)nc21
Outline: as §1

[4] = compound: CCn1cc(-c2ccnc3[nH]c(-c4cccc(CN(C)C)c4)cc23)c(-c2ccc(NC(=O)N(C)C)cc2)n1
Outline: as §1

[5] = compound: CN(C)CC(=O)Nc1ccc2[nH]c(=O)c3ccccc3c2c1
Outline: as §1

rosiglitazone = compound: CN(CCOC1=CC=C(C=C1)C[C@H]2C(=O)NC(=O)S2)C3=CC=CC=N3 (racemic) [rosiglitazone]
Outline: as §1

[6] = compound: CN1C2=C(C3=C1C(=O)N(N=C3)CC4=CC(=CC=C4)N)SC(=C2)S(=O)C
Outline: as §1

[7] = compound: CN1CCC(CNc2ccc3ncc(-c4cccc(OC(F)(F)F)c4)n3n2)CC1
Outline: as §1

saracatinib = compound: CN1CCN(CCOc2cc(OC3CCOCC3)c3c(Nc4c(Cl)ccc5c4OCO5)ncnc3c2)CC1 [saracatinib]
Outline: as §1

sotrastaurin = compound: CN1CCN(c2nc(C3=C(c4c[nH]c5ccccc45)C(=O)NC3=O)c3ccccc3n2)CC1 [sotrastaurin]
Outline: as §1

alvocidib = compound: CN1CC[C@H](c2c(O)cc(O)c3c(=O)cc(-c4ccccc4Cl)oc23)[C@H](O)C1 [alvocidib]
Outline: as §1

Tubastatin A = compound: CN1CCc2c(c3ccccc3n2Cc2ccc(C(=O)NO)cc2)C1 [Tubastatin A]
Outline: as §1

[8] = compound: CNC(=O)C1=CC=CC=C1NC2=NC(=NC=C2Cl)NC3=C(C=C(C=C3)N4CCOCC4)OC
Outline: as §1

defactinib = compound: CNC(=O)c1ccc(Nc2ncc(C(F)(F)F)c(NCc3nccnc3N(C)S(C)(=O)=O)n2)cc1 [defactinib]
Outline: as §1

rucaparib = compound: CNCc1ccc(-c2[nH]c3cc(F)cc4c3c2CCNC4=O)cc1 [rucaparib]
Outline: as §1

[9] = compound: CNc1nc(-c2ccc3c(N)n[nH]c3c2)cc(N2C[C@@H](C(=O)NC3CCCCC3)CC[C@H]2C)n1
Outline: as §1

encorafenib = compound: COC(=O)N[C@@H](C)CNc1nccc(-c2cn(C(C)C)nc2-c2cc(Cl)cc(NS(C)(=O)=O)c2F)n1 [encorafenib]
Outline: as §1

[10] = compound: COC(=O)[C@H](CCSC)NC(=O)C1=C(C=C(C=C1)NC[C@H](CS)N)C2=CC=CC=C2
Outline: as §1

UniProt Q9UHB9, sequence (Q9UHB9 whole entry, looked up): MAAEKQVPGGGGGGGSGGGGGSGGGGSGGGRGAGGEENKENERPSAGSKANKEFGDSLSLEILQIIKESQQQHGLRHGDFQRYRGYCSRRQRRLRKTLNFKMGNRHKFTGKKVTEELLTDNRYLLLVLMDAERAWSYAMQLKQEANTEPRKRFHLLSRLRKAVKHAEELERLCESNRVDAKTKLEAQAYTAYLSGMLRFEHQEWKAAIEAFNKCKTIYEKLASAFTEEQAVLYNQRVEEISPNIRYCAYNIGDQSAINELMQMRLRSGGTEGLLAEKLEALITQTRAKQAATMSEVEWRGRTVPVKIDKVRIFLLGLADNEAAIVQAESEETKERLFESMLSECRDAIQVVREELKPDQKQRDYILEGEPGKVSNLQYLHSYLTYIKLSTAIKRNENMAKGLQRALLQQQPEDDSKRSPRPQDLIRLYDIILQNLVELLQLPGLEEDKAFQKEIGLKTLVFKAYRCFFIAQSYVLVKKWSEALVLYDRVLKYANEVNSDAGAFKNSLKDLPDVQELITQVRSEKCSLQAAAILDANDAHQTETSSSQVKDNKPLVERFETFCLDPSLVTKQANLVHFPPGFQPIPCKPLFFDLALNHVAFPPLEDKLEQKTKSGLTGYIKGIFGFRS
UniProt Q15208, sequence (Q15208 whole entry, looked up): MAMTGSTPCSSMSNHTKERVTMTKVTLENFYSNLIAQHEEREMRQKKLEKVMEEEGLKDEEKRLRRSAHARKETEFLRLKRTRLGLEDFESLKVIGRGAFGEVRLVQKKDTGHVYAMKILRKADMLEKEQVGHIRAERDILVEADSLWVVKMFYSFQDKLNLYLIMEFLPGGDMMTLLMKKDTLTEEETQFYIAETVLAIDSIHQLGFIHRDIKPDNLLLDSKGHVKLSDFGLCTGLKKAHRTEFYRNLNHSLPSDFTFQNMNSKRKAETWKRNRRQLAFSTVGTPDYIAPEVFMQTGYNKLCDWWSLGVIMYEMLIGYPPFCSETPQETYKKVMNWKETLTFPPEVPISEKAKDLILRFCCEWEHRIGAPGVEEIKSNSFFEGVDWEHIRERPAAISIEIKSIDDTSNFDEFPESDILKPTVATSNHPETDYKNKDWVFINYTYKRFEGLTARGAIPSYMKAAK
UniProt Q92797, sequence (Q92797 whole entry, looked up): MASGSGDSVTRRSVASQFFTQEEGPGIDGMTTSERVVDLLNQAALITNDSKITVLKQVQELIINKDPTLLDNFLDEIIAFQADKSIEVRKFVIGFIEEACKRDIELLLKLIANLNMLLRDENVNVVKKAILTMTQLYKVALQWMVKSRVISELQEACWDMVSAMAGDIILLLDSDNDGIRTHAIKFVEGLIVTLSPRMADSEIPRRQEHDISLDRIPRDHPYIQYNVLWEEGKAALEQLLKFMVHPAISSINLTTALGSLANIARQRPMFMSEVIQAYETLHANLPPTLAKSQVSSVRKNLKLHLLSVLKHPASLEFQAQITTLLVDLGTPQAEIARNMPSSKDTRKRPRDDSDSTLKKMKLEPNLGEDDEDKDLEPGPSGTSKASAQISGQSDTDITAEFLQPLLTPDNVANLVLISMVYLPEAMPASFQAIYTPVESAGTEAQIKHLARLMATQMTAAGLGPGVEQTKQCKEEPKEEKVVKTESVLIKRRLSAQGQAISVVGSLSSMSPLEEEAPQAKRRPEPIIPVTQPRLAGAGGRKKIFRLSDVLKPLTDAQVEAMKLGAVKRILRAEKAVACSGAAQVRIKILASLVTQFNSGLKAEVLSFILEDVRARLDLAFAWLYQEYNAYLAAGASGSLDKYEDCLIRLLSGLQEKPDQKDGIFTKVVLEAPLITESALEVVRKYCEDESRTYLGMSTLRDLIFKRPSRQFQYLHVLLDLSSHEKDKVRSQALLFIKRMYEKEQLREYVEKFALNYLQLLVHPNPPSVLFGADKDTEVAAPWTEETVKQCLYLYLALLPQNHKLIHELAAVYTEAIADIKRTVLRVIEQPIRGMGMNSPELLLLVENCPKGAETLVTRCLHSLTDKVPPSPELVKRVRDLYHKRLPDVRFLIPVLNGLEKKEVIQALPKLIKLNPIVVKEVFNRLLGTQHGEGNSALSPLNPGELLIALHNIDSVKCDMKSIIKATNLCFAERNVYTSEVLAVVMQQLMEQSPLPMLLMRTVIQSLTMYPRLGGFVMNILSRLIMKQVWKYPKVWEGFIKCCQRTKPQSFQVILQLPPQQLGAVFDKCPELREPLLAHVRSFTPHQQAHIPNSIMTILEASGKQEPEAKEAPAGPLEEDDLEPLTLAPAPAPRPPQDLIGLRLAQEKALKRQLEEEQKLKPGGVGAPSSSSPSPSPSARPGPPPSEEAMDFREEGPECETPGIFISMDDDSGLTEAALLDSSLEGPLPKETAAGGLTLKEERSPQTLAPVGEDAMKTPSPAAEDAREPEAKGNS
UniProt Q9BSF4, sequence (Q9BSF4 whole entry, looked up): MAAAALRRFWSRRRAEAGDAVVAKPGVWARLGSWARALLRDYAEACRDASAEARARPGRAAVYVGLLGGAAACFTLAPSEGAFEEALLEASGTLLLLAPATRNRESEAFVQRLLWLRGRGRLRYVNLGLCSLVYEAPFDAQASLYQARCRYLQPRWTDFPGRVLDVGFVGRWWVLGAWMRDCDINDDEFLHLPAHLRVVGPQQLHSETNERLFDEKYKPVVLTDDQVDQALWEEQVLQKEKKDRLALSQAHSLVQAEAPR
UniProt O95149, sequence (O95149 whole entry, looked up): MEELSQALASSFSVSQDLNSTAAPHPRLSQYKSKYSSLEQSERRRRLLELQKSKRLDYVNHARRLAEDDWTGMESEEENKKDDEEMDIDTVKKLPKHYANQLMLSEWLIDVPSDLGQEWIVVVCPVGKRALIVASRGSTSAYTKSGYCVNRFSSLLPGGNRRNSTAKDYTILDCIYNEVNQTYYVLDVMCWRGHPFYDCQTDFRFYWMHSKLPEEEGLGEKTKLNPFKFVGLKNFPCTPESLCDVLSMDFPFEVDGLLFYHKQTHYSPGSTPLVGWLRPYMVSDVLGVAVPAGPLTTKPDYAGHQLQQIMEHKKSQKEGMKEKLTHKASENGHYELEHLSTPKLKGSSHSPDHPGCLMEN
UniProt O75494, sequence (O75494 whole entry, looked up): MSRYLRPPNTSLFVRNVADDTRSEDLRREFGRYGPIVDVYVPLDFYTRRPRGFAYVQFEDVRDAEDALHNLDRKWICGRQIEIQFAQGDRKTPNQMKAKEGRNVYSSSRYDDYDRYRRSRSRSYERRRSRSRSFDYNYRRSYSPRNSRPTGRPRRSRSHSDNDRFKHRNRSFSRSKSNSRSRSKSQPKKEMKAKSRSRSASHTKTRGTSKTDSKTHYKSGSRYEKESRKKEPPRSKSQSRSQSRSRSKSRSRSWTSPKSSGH
UniProt Q9H2G2, sequence (Q9H2G2 whole entry, looked up): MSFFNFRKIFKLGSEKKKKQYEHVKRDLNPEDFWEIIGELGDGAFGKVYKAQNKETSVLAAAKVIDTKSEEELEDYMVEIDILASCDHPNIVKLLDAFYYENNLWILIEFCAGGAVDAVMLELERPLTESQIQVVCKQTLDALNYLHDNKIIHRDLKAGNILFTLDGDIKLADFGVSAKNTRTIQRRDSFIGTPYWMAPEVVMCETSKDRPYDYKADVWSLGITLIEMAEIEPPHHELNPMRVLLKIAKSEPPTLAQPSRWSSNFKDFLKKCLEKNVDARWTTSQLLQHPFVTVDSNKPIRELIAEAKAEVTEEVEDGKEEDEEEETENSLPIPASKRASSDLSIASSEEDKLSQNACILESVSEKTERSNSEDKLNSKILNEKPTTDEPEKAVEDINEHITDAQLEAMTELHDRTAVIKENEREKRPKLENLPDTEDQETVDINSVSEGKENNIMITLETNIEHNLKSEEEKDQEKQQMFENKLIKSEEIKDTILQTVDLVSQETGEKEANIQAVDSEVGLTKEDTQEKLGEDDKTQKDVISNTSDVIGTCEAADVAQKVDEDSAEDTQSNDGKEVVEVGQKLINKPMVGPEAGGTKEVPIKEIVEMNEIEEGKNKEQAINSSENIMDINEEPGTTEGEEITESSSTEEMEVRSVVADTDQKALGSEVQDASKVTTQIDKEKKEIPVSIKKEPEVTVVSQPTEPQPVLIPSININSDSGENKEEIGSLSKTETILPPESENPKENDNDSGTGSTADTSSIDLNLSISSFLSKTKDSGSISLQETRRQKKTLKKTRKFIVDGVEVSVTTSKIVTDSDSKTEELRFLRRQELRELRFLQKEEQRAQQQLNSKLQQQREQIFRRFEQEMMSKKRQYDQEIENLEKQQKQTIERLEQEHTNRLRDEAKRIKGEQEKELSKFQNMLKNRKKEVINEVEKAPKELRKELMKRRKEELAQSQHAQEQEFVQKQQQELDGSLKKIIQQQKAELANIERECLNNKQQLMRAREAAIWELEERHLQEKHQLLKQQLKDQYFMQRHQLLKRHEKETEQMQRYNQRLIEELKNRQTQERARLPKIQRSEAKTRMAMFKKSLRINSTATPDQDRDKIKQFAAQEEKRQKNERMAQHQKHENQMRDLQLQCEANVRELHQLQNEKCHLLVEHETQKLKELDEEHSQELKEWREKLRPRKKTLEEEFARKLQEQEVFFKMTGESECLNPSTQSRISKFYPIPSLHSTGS
UniProt Q05519, sequence (Q05519 whole entry, looked up): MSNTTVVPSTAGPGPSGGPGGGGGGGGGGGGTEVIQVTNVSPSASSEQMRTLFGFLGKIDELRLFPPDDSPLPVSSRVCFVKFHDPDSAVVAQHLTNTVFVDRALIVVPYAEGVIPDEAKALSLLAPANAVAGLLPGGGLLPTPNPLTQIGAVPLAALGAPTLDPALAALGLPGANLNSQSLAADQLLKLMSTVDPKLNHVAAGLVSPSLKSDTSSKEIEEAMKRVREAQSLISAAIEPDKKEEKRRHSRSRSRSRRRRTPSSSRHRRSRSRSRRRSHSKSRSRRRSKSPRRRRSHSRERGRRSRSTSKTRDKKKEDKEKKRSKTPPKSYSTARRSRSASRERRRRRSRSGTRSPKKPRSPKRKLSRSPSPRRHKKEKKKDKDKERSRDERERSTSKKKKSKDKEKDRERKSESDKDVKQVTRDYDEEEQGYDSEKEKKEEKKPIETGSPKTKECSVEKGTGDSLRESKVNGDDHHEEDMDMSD

Target | log2 fold change [1] | log2 fold change (volasertib) | log2 fold change [2] | log2 fold change (epoxomicin) | log2 fold change [3] | log2 fold change [4] | log2 fold change [5] | log2 fold change (rosiglitazone) | log2 fold change [6] | log2 fold change [7] | log2 fold change (saracatinib) | log2 fold change (sotrastaurin) | log2 fold change (alvocidib) | log2 fold change (Tubastatin A) | log2 fold change [8] | log2 fold change (defactinib) | log2 fold change (rucaparib) | log2 fold change [9] | log2 fold change (encorafenib) | log2 fold change [10]
SUCLG1 (UniProt P53597) | 0.008 | -0.044 | 0.063 | 0.031 | -0.013 | -0.012 | -0.027 | 0.037 | -0.041 | -0.097 | 0.042 | 0.019 | -0.028 | -0.005 | 0.015 | -0.057 | 0.016 | -0.006 | -0.001 | 0.016
SRPRB (UniProt Q9Y5M8) | -0.141 | -0.048 | 0.031 | 0.1 | -0.046 | -0.134 | 0.042 | 0.002 | -0.05 | 0.051 | -0.03 | -0.036 | 0.002 | 0.004 | 0.087 | 0.026 | 0.151 | 0.032 | -0.013 | -0.064
TM9SF2 (UniProt Q99805) | -0.57 (active) | -0.621 (active) | -0.008 | -0.034 | 0.033 | -0.017 | 0.018 | -0.052 | -0.01 | -0.182 | 0.038 | -0.01 | -0.039 | -0.001 | 0.005 | 0.006 | 0.015 | -0.031 | 0.001 | -0.069
TIMM29 (UniProt Q9BSF4) | 0.044 | -0.071 | 0.019 | -0.013 | 0.027 | -0.035 | 0 | -0.016 | -0.103 | 0.062 | 0.054 | 0.051 | -0.068 | 0.003 | -0.03 | 0.1 | -0.008 | 0.002 | -0.098 | 0.13
SNX12 isoform 1 (UniProt Q9UMY4) | -0.124 | -0.252 (active) | 0.069 | 0.028 | -0.068 | 0.043 | -0.012 | 0.058 | 0.045 | -0.275 (active) | 0.035 | 0.07 | 0 | 0.013 | 0.059 | -0.025 | -0.025 | -0.028 | 0.15 | -0.037
STXBP5 (UniProt Q5T5C0) | -0.085 | -0.344 (active) | 0.021 | 0.151 | -0.019 | 0.046 | 0.033 | 0.007 | 0.015 | -0.006 | -0.014 | 0.019 | -0.085 | 0.01 | -0.023 | -0.011 | -0.002 | -0.032 | 0.028 | -0.003
SRSF10 (UniProt O75494) | 0.141 | 0.274 | -0.197 | -0.408 | 0.047 | 0.276 | -0.127 | -0.073 | 0.498 | 0.237 | -0.002 | 0.041 | 0.338 | -0.009 | -0.053 | 0.233 | 0.314 | 0.068 | 0.133 | 0.14
SP1 (UniProt P08047) | 0.047 | 0.102 | 0 | -0.032 | 0.007 | -0.003 | -0.042 | -0.005 | 0.006 | -0.063 | 0.022 | 0.016 | 0.023 | -0.054 | -0.015 | 0.01 | 0.066 | -0.023 | -0.019 | 0.025
TATDN2 (UniProt Q93075) | 0.071 | -0.008 | 0.104 | -0.096 | 0.044 | -0.071 | -0.098 | 0.082 | 0.046 | -0.076 | -0.017 | 0.111 | -0.136 | -0.094 | -0.002 | 0 | -0.175 | 0 | 0.099 | -0.031
SYMPK (UniProt Q92797) | -0.341 | -0.5 (active) | -0.289 | 0.073 | -0.036 | -0.026 | 0.123 | 0.13 | 0.076 | -0.141 | -0.058 | -0.205 | -0.2 | 0.258 | 0.008 | -0.245 | 0.09 | 0.007 | 0.079 | -0.022
SLK isoform 2 (UniProt Q9H2G2) | -0.095 | -0.161 | 0.05 | 0.052 | -0.002 | -0.271 (active) | -0.016 | 0.041 | -0.022 | -0.152 | -0.015 | -0.192 | -0.031 | 0.025 | 0.079 | -0.089 | 0.048 | 0.02 | 0.052 | 0.012
STK38 (UniProt Q15208) | -0.107 | -0.363 (active) | 0.106 | 0.035 | 0 | 0.003 | 0.059 | 0.05 | -0.005 | -0.068 | -0.02 | -0.055 | -0.12 | -0.016 | -0.073 | -0.127 | 0.058 | 0.005 | 0.104 | -0.064
SNUPN (UniProt O95149) | -0.133 | -0.296 (active) | 0.014 | -0.013 | 0.019 | -0.076 | 0.003 | -0.001 | -0.01 | -0.004 | 0.052 | -0.069 | -0.061 | -0.036 | -0.019 | -0.056 | -0.027 | -0.04 | 0.021 | 0.028
SRP68 (UniProt Q9UHB9) | -0.077 | -0.487 (active) | 0.079 | 0.094 | -0.093 | -0.024 | 0.019 | 0.048 | 0.133 | -0.18 | -0.033 | -0.179 | 0.044 | 0.085 | -0.002 | -0.019 | 0.152 | 0.049 | 0.14 | -0.073
SMPD4 isoform 4 (UniProt Q9NXE4) | -0.067 | -0.076 | 0.068 | -0.008 | -0.049 | -0.081 | 0.036 | 0.075 | -0.075 | -0.32 (active) | 0.154 | -0.082 | -0.174 | 0.007 | -0.041 | -0.056 | 0.043 | -0.071 | -0.081 | 0
SRSF11 (UniProt Q05519) | -0.088 | -0.311 (active) | 0.074 | 0.047 | -0.022 | -0.072 | 0.02 | 0.006 | -0.018 | 0.128 | 0.062 | -0.059 | -0.209 | 0.015 | -0.243 | -0.174 | 0.005 | -0.089 | -0.016 | -0.045
